# Screens from PubChem.
# A647 fluor: qHTS Assay for Spectroscopic Profiling in A647 Spectral Region; Compound fluorescence, A647 channel (570/671 nm), Tris buffer; max dye-equivalent concentration, M; 59,000 tested, under 10 active; AID 592, 2007;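 note: values scaled relative to a standard on each plate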
#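 Compound fluorescence was measured in 100 mM Tris buffer, pH 8.0, after 15 min at room temperature, using 570 nm excitation and 671 nm emission filters. Signal was normalized to a per-plate Alexa 647 standard curve and expressed as dye-equivalent concentration at each compound concentration.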
# Fluorescein fluor: qHTS Assay for Spectroscopic Profiling in Fluorescein Spectral Region | Compound autofluorescence, 480/540 nm, fluorescein-equivalent; stronger effect = higher value | max fluorescein-equivalent concentration, M | 59,000 tested, 0.91% active | AID 593, 2007; in the data active = max fluorescein-equivalent concentration above about 10 nM; inconclusive = between about 1.1 nM and that limit
#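 Values reflect compound autofluorescence, normalized to fluorescein on the same plate and reported at each tested concentration. Conditions: 100 mM Tris pH 8.0, room temperature, 15 min, excitation 480 nm, emission 540 nm.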
# A488 autofl: qHTS Assay for Spectroscopic Profiling in A488 Spectral Region; compound autofluorescence, A488 spectral region, dye equivalency; Compound Type: qHTS ECL - MLSMR; 59,000 tested, 0.1% active; AID 591, 2007; max dye equivalency, M
#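 Spectroscopic profiling in the A488 region: compounds in pH 8.0 Tris (100 mM), 15 min RT, CCD imaging with 480 nm excitation and 540 nm emission; responses normalized against A488 dye standards.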
# Resorufin fluor: qHTS Assay for Spectroscopic Profiling in Resorufin Spectral Region | Compound fluorescence, resorufin region 547/598 nm, buffer; stronger effect = higher value | max dye-equivalent concentration, M | 59,000 tested, 0.04% active | AID 588, 2007
#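 Read-out: intrinsic compound fluorescence at ex 547/em 598 nm after 15 min at RT in pH 8.0 Tris (100 mM). Values expressed as resorufin-equivalent concentration from per-plate standard series.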
# Texas Red fluor: qHTS Assay for Spectroscopic Profiling in Texas Red Spectral Region; AID 587, 2007; Compound fluorescence, Texas Red channel, 547/618 nm; stronger effect = higher value; 59,000 tested, 0.06% active; max dye-equivalent concentration, M; in the data active = max dye-equivalent concentration above about 10 nM; inconclusive = between about 1.1 nM and that limit
#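 Compound titrations in 100 mM Tris pH 8.0 were incubated 15 min at room temperature and read at 547 nm excitation / 618 nm emission. Texas Red six-point standard curve on each plate converted fluorescence to dye-equivalent concentration.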
# Rhodamine autofl: qHTS Assay for Spectroscopic Profiling in Rhodamine Spectral Region; Rhodamine-region fluorescence, 547/598 nm, Tris buffer; stronger effect = higher value; max dye-equivalent concentration, M; 59,000 tested, 0.05% active; in the data active = max dye-equivalent concentration above about 11 nM; inconclusive = between about 1.1 nM and that limit
#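 Steps: pin-transfer compounds into pH 8.0 Tris (100 mM), hold 15 min at room temperature, image with a 547/598 nm filter pair, and convert intensities to rhodamine-equivalent concentration using a six-point on-plate rhodamine series.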
# * hit, by the source's call; i = inactive; ? = inconclusive; ! = not confirmed by another sample. Most compounds without a hit are left out; they make up all but 0.95% or so of the library. Unless noted, the rule behind the calls is not given here.
SMILES,A647 fluor,Fluorescein fluor,A488 autofl,Resorufin fluor,Texas Red fluor,Rhodamine autofl
COc1cc2c(cc1OC)-c1c(O)c(OC)cc3c1[C@@H](C2)N(C)CC3,3.1e-09,i,i,i,i,i
CCCN1CCC[C@H](c2cccc(C#N)c2)C1,5.1e-08,?,i,i,i,i
CCN(CC)c1ccc(N=Cc2c(O)n(CCC3=CCCCC3)c(=O)[nH]c2=O)cc1,3.5e-09,9.3e-08M*,?,i,i,i
Nc1c(C(=O)NCCN2CCOCC2)c2nc3ccccc3nc2n1Cc1ccco1,4e-08,1.9e-08M*,i,i,i,i
NC(N)=Nc1ccc2[nH]c3c(c2c1)C[C@]1(O)[C@@H]2Cc4ccc(O)c5c4[C@]1(CCN2CC1CC1)[C@H]3O5,4.3e-08,?,i,i,i,i
N[C@@H](Cc1cc(O)c(O)cc1O)C(=O)O,5.5e-09,i,i,i,i,i
CC(C)[C@H]1C(=O)N2CCC[C@H]2[C@]2(O)O[C@](NC(=O)[C@@H]3C=C4c5cccc6[nH]cc(c56)C[C@H]4N(C)C3)(C(C)C)C(=O)N12,1e-09,5.3e-08M*,?,i,i,i
CC(C)[C@@]1(NC(=O)[C@@H]2C[C@H]3c4cccc5[nH]cc(c45)C[C@@H]3N(C)C2)O[C@]2(O)[C@H]3CCCN3C(=O)[C@H](Cc3ccccc3)N2C1=O,5.8e-09,i,i,i,?,i
CC(C)[C@@]1(NC(=O)[C@@H]2C=C3c4cccc5[nH]cc(c45)C[C@H]3N(C)C2)O[C@@]2(O)[C@@H]3CCCN3C(=O)[C@H](Cc3ccccc3)N2C1=O,1e-09,3.8e-08M*,?,i,i,i
N[C@]1(C(=O)O)CC[C@@H](C(=O)O)C1,1.6e-08,?,i,i,?,i
COc1ccc(C[C@@H]2NC[C@H](O)[C@H]2OC(C)=O)cc1,4.6e-09,?,i,i,i,i
